molecular target: AgAbp1; assay: SPOT peptide array binding signal intensity (averaged, normalized) (arbitrary units (background-subtracted, floor 0; scale differs between SH3 domains)); higher = stronger binding of the SH3 domain to the peptide
Procedure: (§1)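 GST-tagged SH3 domains from S. cerevisiae (Sc), A. gossypii (Ag), C. albicans (Ca) and S. pombe (Sp) were incubated at 10 ug/ml overnight at 4 C on cellulose SPOT membranes carrying 292 synthetic 15-mer peptides mined from the S. cerevisiae proteome (cysteines replaced by serines). Binding was detected with anti-GST antibody, HRP secondary and chemiluminescence, quantified with Genespotter, and reported as normalized spot intensities averaged over biological replicates.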

Row | Binder | SPOT peptide array binding signal intensity
1 | PVLPPPRSPNRPTLS | 24

molecular target: AgBbc1; assay: as above
Procedure: as §1

Row | Binder | SPOT peptide array binding signal intensity
2 | PVLPPPRSPNRPTLS | 700

molecular target: AgBem1-D1; assay: as above
Procedure: as §1

Row | Binder | SPOT peptide array binding signal intensity
3 | PVLPPPRSPNRPTLS | 43

molecular target: AgBzz1-D1; assay: as above
Procedure: as §1

Row | Binder | SPOT peptide array binding signal intensity
4 | PVLPPPRSPNRPTLS | 20

molecular target: AgBzz1-D2; assay: as above
Procedure: as §1

Row | Binder | SPOT peptide array binding signal intensity
5 | PVLPPPRSPNRPTLS | 1

molecular target: AgCyk3; assay: as above
Procedure: as §1

Row | Binder | SPOT peptide array binding signal intensity
6 | PVLPPPRSPNRPTLS | ≤ 0

molecular target: AgFus1; assay: as above
Procedure: as §1

Row | Binder | SPOT peptide array binding signal intensity
7 | PVLPPPRSPNRPTLS | ≤ 0

molecular target: AgHof1; assay: as above
Procedure: as §1

Row | Binder | SPOT peptide array binding signal intensity
8 | PVLPPPRSPNRPTLS | 9

molecular target: AgHse1; assay: as above
Procedure: as §1

Row | Binder | SPOT peptide array binding signal intensity
9 | PVLPPPRSPNRPTLS | ≤ 0

molecular target: AgLsb1; assay: as above
Procedure: as §1

Row | Binder | SPOT peptide array binding signal intensity
10 | PVLPPPRSPNRPTLS | 1

molecular target: AgLsb4; assay: as above
Procedure: as §1

Row | Binder | SPOT peptide array binding signal intensity
11 | PVLPPPRSPNRPTLS | 369

molecular target: AgMyo5; assay: as above
Procedure: as §1

Row | Binder | SPOT peptide array binding signal intensity
12 | PVLPPPRSPNRPTLS | 15.5

molecular target: AgNbp2; assay: as above
Procedure: as §1

Row | Binder | SPOT peptide array binding signal intensity
13 | PVLPPPRSPNRPTLS | 1.5

molecular target: AgRvs167; assay: as above
Procedure: as §1

Row | Binder | SPOT peptide array binding signal intensity
14 | PVLPPPRSPNRPTLS | 5.67

molecular target: AgSho1; assay: as above
Procedure: as §1

Row | Binder | SPOT peptide array binding signal intensity
15 | PVLPPPRSPNRPTLS | ≤ 0

molecular target: AgSla1-D1-D2; assay: as above
Procedure: as §1

Row | Binder | SPOT peptide array binding signal intensity
16 | PVLPPPRSPNRPTLS | ≤ 0

molecular target: AgSla1-D3; assay: as above
Procedure: as §1

Row | Binder | SPOT peptide array binding signal intensity
17 | PVLPPPRSPNRPTLS | 0.5

molecular target: CaAbp1-D1; assay: as above
Procedure: as §1

Row | Binder | SPOT peptide array binding signal intensity
18 | PVLPPPRSPNRPTLS | 418

molecular target: CaAbp1-D2; assay: as above
Procedure: as §1

Row | Binder | SPOT peptide array binding signal intensity
19 | PVLPPPRSPNRPTLS | 79

molecular target: CaBbc1; assay: as above
Procedure: as §1

Row | Binder | SPOT peptide array binding signal intensity
20 | PVLPPPRSPNRPTLS | 1660

molecular target: CaBem1-D1; assay: as above
Procedure: as §1

Row | Binder | SPOT peptide array binding signal intensity
21 | PVLPPPRSPNRPTLS | 31

molecular target: CaBzz1-D1; assay: as above
Procedure: as §1

Row | Binder | SPOT peptide array binding signal intensity
22 | PVLPPPRSPNRPTLS | 264

molecular target: CaBzz1-D2; assay: as above
Procedure: as §1

Row | Binder | SPOT peptide array binding signal intensity
23 | PVLPPPRSPNRPTLS | 56

molecular target: CaCyk3; assay: as above
Procedure: as §1

Row | Binder | SPOT peptide array binding signal intensity
24 | PVLPPPRSPNRPTLS | 67

molecular target: CaFus1; assay: as above
Procedure: as §1

Row | Binder | SPOT peptide array binding signal intensity
25 | PVLPPPRSPNRPTLS | ≤ 0

molecular target: CaHof1; assay: as above
Procedure: as §1

Row | Binder | SPOT peptide array binding signal intensity
26 | PVLPPPRSPNRPTLS | 2

molecular target: CaHse1; assay: as above
Procedure: as §1

Row | Binder | SPOT peptide array binding signal intensity
27 | PVLPPPRSPNRPTLS | 1.5

molecular target: CaLsb1; assay: as above
Procedure: as §1

Row | Binder | SPOT peptide array binding signal intensity
28 | PVLPPPRSPNRPTLS | ≤ 0

molecular target: CaLsb4; assay: as above
Procedure: as §1

Row | Binder | SPOT peptide array binding signal intensity
29 | PVLPPPRSPNRPTLS | 1570

molecular target: CaMyo5; assay: as above
Procedure: as §1

Row | Binder | SPOT peptide array binding signal intensity
30 | PVLPPPRSPNRPTLS | 2.5

— the supplement of paper PMC4466140
